Assay results as given in article PMC6792352, “Limited Chemical Structural Diversity Found to Modulate Thyroid Hormone Receptor in the Tox21 Chemical Library” (Environmental Health Perspectives, 2019).
Counter-ions that a name gives are not always drawn.

test system: thyroid hormone receptor (endogenous TRα and TRβ); design: species or system GH3-TRE-Luc (rat pituitary); GH3-TRE-Luc luciferase reporter, antagonist mode against 1 nM T3, loss of signal, qHTS; details: read-out: Average AC50 (uM) GH3-TRE-Antag, antagonist mode, 1 nM T3, no GH3 cytotoxicity hit

| SMILES | AC50 |
| --- | --- |
| CC(C)(O)c1cnn2c(-c3ccc(F)c(-c4c(F)cccc4C#N)c3)cnc2n1 [PharmaGSID_47330] | 42.1 µM |
| Cc1ccc(C(=O)C(C)CN2CCCCC2)cc1 (stereo not shown) [Tolperisone hydrochloride] | > 50 µM |
| CCCCCCCCCCCCCCNCCO [Myralact] | 22.8 µM |
| O=C(c1ccccc1)c1cc(Cl)ccc1O [(5-Chloro-2-hydroxyphenyl)phenylmethanone] | 84.3 µM |
| O=c1[nH]c(Cl)c(Cl)cc1Cl [3,5,6-Trichloro-2-pyridinol] | 76.8 µM |
| CCc1cccc(C)c1N(C(=O)CCl)C(C)COC (stereo not shown) [Metolachlor] | 77 µM |
| CCCCCc1ccc(N)cc1 [4-Pentylaniline] | 47.1 µM |
| NC(=O)C1(N2CCCCC2)CCN(CCCC(=O)c2ccc(F)cc2)CC1 [Pipamperone dihydrochloride] | 25.9 µM |
| Fc1ccc([C@@]2(Cn3cncn3)O[C@@H]2c2ccccc2Cl)cc1 (racemic) [Epoxiconazole] | 41.2 µM |
| Brc1ccc(Oc2ccccc2)cc1 [p-Bromodiphenyl ether] | 44.7 µM |
| CC1(CO)CN(c2ccccc2)NC1=O (stereo not shown) [4-(Hydroxymethyl)-4-methyl-1-phenylpyrazolidin-3-one] | 82.6 µM |
| C=CCOC(=O)/C=C\C(=O)OCC=C [Diprop-2-en-1-yl (2Z)-but-2-enedioate] | 79.2 µM |
| COc1ccc(CN(CCN(C)C)c2ccccn2)cc1 [Pyrilamine maleate] | 32.2 µM |
| Oc1cc(Cl)cc(Cl)c1 [3,5-Dichlorophenol] | 54 µM |
| CCCC(=O)OC[C@@H](OC(=O)CCC)[C@@H](OC(=O)CCC)[C@H](Cn1c2nc(=O)[nH]c(=O)c-2nc2cc(C)c(C)cc21)OC(=O)CCC [Riboflavin tetrabutyrate] | 42 µM |
| C=CC(C)(CCC=C(C)C)OC(=O)/C=C/c1ccccc1 (stereo not shown) [Linalyl cinnamate] | 73.9 µM |
| Clc1ccc(CCC(Cn2ccnc2)Sc2c(Cl)cccc2Cl)cc1 (stereo not shown) [Butoconazole nitrate] | 17.9 µM |

| SMILES | AC50 |
| --- | --- |
| O=C(O)c1snc(Cl)c1Cl [3,4-Dichloro-5-isothiazolecarboxylic acid] | 51.4 µM |
| Cc1cc(O)c2c(c1)C(=O)c1cccc(O)c1C2=O [Chrysophanic acid] | 40.7 µM |
| O=S1(=O)c2cccc3cccc(c23)N1CCCN1CCN(c2ccc(F)cc2)CC1 [Fananserin] | > 50 µM |
| C#C[C@]1(OC(C)=O)CC[C@H]2[C@@H]3CCC4=CC(=O)CC[C@@H]4[C@H]3CC[C@@]21C [Norethindrone acetate] | 10 µM |
| O=C(O)Cn1c(C(=O)Nc2nc(-c3ccccc3Cl)cs2)cc2ccccc21 [Lintitript] | > 50 µM |
| O=C(N[C@@H]1N=C(c2ccccc2F)c2cccc3c2N(CC3)C1=O)c1cc2ccccc2[nH]1 [N-[(3R)-1-(2-Fluorophenyl)-4-oxo-3,4,6,7-tetrahydro[1,4]diazepino[6,7,1-hi]indol-3-yl]-1H-indole-2-carboxamide] | 5.69 µM |
| COC(=O)C(C)N(C(=O)Cc1ccccc1)c1c(C)cccc1C (stereo not shown) [Benalaxyl] | > 90 µM |
| O=C(/C=C/c1ccccc1)OCc1ccccc1 [Benzyl cinnamate] | > 50 µM |
| O=C(O)c1cccnc1Nc1cccc(C(F)(F)F)c1 [Niflumic acid] | 20.3 µM |
| CC(C(=O)O)c1ccc(C2CCCCC2)c2ccccc12 (stereo not shown) [Quadrisol] | 35.8 µM |
| CCO[Si](C)(CCCOCC1CO1)OCC (stereo not shown) [Diethoxy(methyl)[3-(oxiran-2-ylmethoxy)propyl]silane] | 62.6 µM |
| CCOCN(C(=O)CCl)c1c(C)cccc1CC [Acetochlor] | 75.3 µM |
| Cc1oc(=O)oc1CN1CCN(c2cc3c(cc2F)c(=O)c(C(=O)O)c2n3C(C)S2)CC1 (stereo not shown) [Prulifloxacin] | > 50 µM |
| CCc1c2c(nc3ccc(OC(=O)N4CCC(N5CCCCC5)CC4)cc13)-c1cc3c(c(=O)n1C2)COC(=O)[C@]3(O)CC [Irinotecan hydrochloride] | 19.1 µM |
| CCC(=O)OCC(=O)[C@@]1(OC(=O)CC)[C@@H](C)C[C@H]2[C@@H]3CCC4=CC(=O)C=C[C@]4(C)[C@@]3(F)[C@@H](O)C[C@@]21C [Betamethasone dipropionate] | 27.9 µM |
| CCCCCCOc1ccccc1C(N)=O [Exalamide] | 30.7 µM |
| C=C(C)CN(CC)c1c([N+](=O)[O-])cc(C(F)(F)F)cc1[N+](=O)[O-] [Ethalfluralin] | > 90 µM |
